Results on 38 compounds are retold here after PubChem BioAssay (NCI).

Molecules are shown by their SMILES. The panel holds about 83,000 compounds, 20% with a hit somewhere; the sample as a whole holds those more often.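 Testing used 96-well plates and a 48-hour single-concentration exposure. Example: -40 means 40% of the starting cells died.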 A number with no mark means an inactive call. Activity calls are given as the source filed them. The calls were made as follows: active = growth percent below 10; inactive = the rest.

The first test relates to HCC-2998 colon. Put plainly: NCI-60 one-dose screen, 48 h (100 = growth as untreated, 0 = no growth, -100 = all killed). The settings on record: 10 µM unless noted.
`COc1cc2c(cc1OCCCCn1c(-c3cccs3)nc3ccccc31)N=C[C@@H]1CCCN1C2=O`: the growth is 0.698% (active). For `C1CCC2(CC1)OOCNCOO2`, the growth is 106%. Regarding `COC1=CC(=O)O[C@@H](/C=C/c2ccc3c(c2)OCO3)C1`, the growth was 111%. On to `O=C(CC1(O)C(=O)Nc2ccc(Cl)cc21)c1ccc(C(=O)NCC2CCC3(CC2)OOC2(CCCCC2)OO3)cc1` (centres undefined), for which the growth is 83.6%. For `C/C(=C\c1ccn(-c2ccc(N)cc2C(F)(F)F)n1)[C@@H]1C[C@@H]2O[C@]2(C)CCC[C@H](C)[C@H](O)[C@@H](C)C(=O)C(C)(C)[C@@H](O)CC(=O)O1`, the growth was 14.1%.

On to `O=NNc1ccccn1`, for which the growth was 86.7%. `N#CC1(c2ccccc2)CCN(Cc2ccccc2)CC1`: the growth is 113%. Still for that read-out and setting: under `CN(C)CCCOc1ccc2c(c1)c(C(=O)C(=O)NCCO)cn2Cc1ccccc1` stands 115%. Take `CC12CCC=CC1CCC1C2CCC2(C)C(c3ccc(=O)oc3)CCC12O` (centres undefined): the growth is -21.5% (active). On the same count and under the same terms, under `CCCCOc1ccc(C(N)Cc2ccccc2)cc1` (centres undefined) stands 29.9%; under `CCC1CN1CCCCN1CC1CC` (centres undefined), 100%. Same read-out and setting: under `CC1(C)C(C(=O)c2cn(CCCCF)c3ccccc23)C1(C)C` stands 116%; under `Cc1cc(N(CCCl)CCCl)ccc1C=Nc1cccnc1`, 90.7%; under `COC(=O)[C@H](Cc1ccccc1)NC(=O)c1csc([C@@H](C[C@H](C(C)C)N(C)C(=O)[C@@H](NC(=O)[C@H]2CCCCN2C)C2CC2)OC(C)=O)n1`, 16.1%. For `[Cl][Hg][c]1cc(Br)cc(Br)c1`, the growth is 85.4%. Consider `COc1ccc2c(c1)c(-c1nc(-c3c[nH]c4ncccc34)cs1)cn2CCCCN1CCCCC1`, for which the growth was -9.73% (active).

For the compound `C=COC(=O)CCN1CC1`, the growth is 110%. Still for that read-out and setting: in the case of `COC(=O)[C@@H](C)C[C@H](Cc1ccccc1)NC(=O)c1csc([C@@H](C[C@H](C(C)C)N(C)C(=O)[C@@H](NC(=O)[C@H]2CCCCN2C)C2CCCCC2)OC(C)=O)n1` it was 10.3%; in that of `CCOC(=O)[C@@H](C)C[C@H](Cc1ccccc1)NC(=O)c1csc([C@@H](C[C@H](C(C)C)N(C)C(=O)CNC(=O)[C@H]2CCCCN2C)OC(C)=O)n1`, 8.98% (active); in that of `CC1=C(CNO)C2=C(C)C3(CC3)[C@@](C)(O)C(=O)C2=C1`, -33.4% (active). Still for that read-out and setting: under `C[C@]12CCc3sc(-c4ccccc4O)nc3C1=CC[C@@H]1[C@@H]2CC[C@]2(C)C(=O)CC[C@@H]12` stands 111%; under `COC(=O)[C@@H](C)C[C@H](Cc1ccc2ccccc2c1)NC(=O)c1csc([C@@H](C[C@H](C(C)C)N(C)C(=O)[C@@H](NC(=O)[C@H]2CCCCN2C)C(C)C)OC(C)=O)n1`, 52.8%. The same measure, in the same setting: in the case of `COc1cccc(/C=C/[N+](=O)[O-])c1` it was -87.9% (active); in that of `CC[C@H](C)[C@H](NC(=O)c1cccn1C)C(=O)N(C)[C@H](C[C@@H](OC(C)=O)c1nc(C(=O)N[C@@H](Cc2ccccc2)C[C@H](C)C(=O)OC)cs1)C(C)C`, 18.4%.

As for `[Cl][Hg][n]1c(-c2ccco2)nc2ccccc21`, the growth was 116%.

On to `COc1ccc2c(c1)c(-c1nc(-c3cn(C)c4ncccc34)cs1)cn2CCCCN1CCCCC1`, for which the growth was 95.3%.

A further test has as its system KM12 colon. The test is described as above. The settings on record: 10 µM unless noted.
As to `Fc1c[c-]c(-c2ccccn2)c(F)c1.[CH3-].[Pt+2].c1ccc([PH+](c2ccccc2)c2ccccn2)cc1`, the growth was 10.4%.

As for `CC(=O)O[C@@H]1CC[C@]2(C)[C@H]3CC[C@]4(C)C(=O)CC[C@H]4[C@@H]3C[C@@H]3SC(N)=N[C@@]32C1`, the growth is 33.1%. For `COc1cc2c(cc1OCc1ccccc1)C(CC(C)C)=[N+](C)CC2`, the growth was 78.8%. Same read-out and setting: in the case of `CC(C)=CCC[C@H](C(=O)O)[C@@H]1CC[C@]2(C)C3=C(CC[C@@]12C)[C@@]1(C)CC[C@H](O)C(C)(C)[C@@H]1CC3` it was 99.7%; in that of `CC(C)=CCc1c(O)c(C(=O)CC(C)C)c(O)c2c(-c3ccccc3)cc(=O)oc12`, 41%; in that of `Cc1ccc(C(Cc2ccccc2)NCCO)cc1` (centres undefined), 90%. As to `O=C(O)CNC(=O)C(Cl)(Cl)Cl`, the growth is 101%. In the case of `COC(=O)[C@@H](C)C[C@H](Cc1ccccc1)NC(=O)c1csc([C@@H](C[C@H](C(C)C)N(C)C(=O)[C@@H](NC(=O)[C@H]2CCCCN2C)c2ccc(F)cc2)OC(C)=O)n1`, the growth is -3.41% (active). Same read-out and setting: in the case of `C[C@]12CC[C@H]3[C@@H](C[C@@H]4SC(Nc5ccccc5)=N[C@@]45CC(O)CC[C@]35C)[C@@H]1CCC2O` (some centres undefined) it was 15.6%; in that of `COc1ccc(/C=C\c2cc(OC)c(OC)c(OC)c2)cc1NC(=O)/C=C/c1cc(OC)c(OC)c(OC)c1`, 28.6%.

Turning to `O=C(N/N=C/c1ccc(N(CCCl)CCCl)cc1)c1cccc2ccccc12`, the growth was 67.4%.

With `CC(=O)O[C@H](C[C@H](C(C)C)N(C)C(=O)[C@@H](NC(=O)[C@H]1CCCCN1C)C(C)C)c1nc(C(=O)N[C@@H](Cc2ccccc2)C[C@H](C)C(=O)O)c(CCOCc2ccccc2)s1`, the growth is 5.5% (active).

Consider `COc1cc2c(cc1OCCCCn1c(-c3cccs3)nc3ccccc31)N=C[C@@H]1CCCN1C2=O`, for which the growth is 0.0109% (active). On the same count and under the same terms, under `C1CCC2(CC1)OOCNCOO2` stands 95.9%; under `COC1=CC(=O)O[C@@H](/C=C/c2ccc3c(c2)OCO3)C1`, 103%; under `O=C(CC1(O)C(=O)Nc2ccc(Cl)cc21)c1ccc(C(=O)NCC2CCC3(CC2)OOC2(CCCCC2)OO3)cc1` (centres undefined), 9.65% (active). As for `C/C(=C\c1ccn(-c2ccc(N)cc2C(F)(F)F)n1)[C@@H]1C[C@@H]2O[C@]2(C)CCC[C@H](C)[C@H](O)[C@@H](C)C(=O)C(C)(C)[C@@H](O)CC(=O)O1`, the growth is 11.4%. Turning to `O=NNc1ccccn1`, the growth was 96.7%. The same measure, in the same setting: in the case of `N#CC1(c2ccccc2)CCN(Cc2ccccc2)CC1` it was 99.7%; in that of `CN(C)CCCOc1ccc2c(c1)c(C(=O)C(=O)NCCO)cn2Cc1ccccc1`, 104%; in that of `CC12CCC=CC1CCC1C2CCC2(C)C(c3ccc(=O)oc3)CCC12O` (centres undefined), -55.7% (active). `CCCCOc1ccc(C(N)Cc2ccccc2)cc1` (centres undefined): the growth was 98.5%.

For `CCC1CN1CCCCN1CC1CC` (centres undefined), the growth was 106%.

Turning to `CC1(C)C(C(=O)c2cn(CCCCF)c3ccccc23)C1(C)C`, the growth is 102%. Take `Cc1cc(N(CCCl)CCCl)ccc1C=Nc1cccnc1`: the growth was 102%. Turning to `COC(=O)[C@H](Cc1ccccc1)NC(=O)c1csc([C@@H](C[C@H](C(C)C)N(C)C(=O)[C@@H](NC(=O)[C@H]2CCCCN2C)C2CC2)OC(C)=O)n1`, the growth is 2.87% (active).

On to `[Cl][Hg][c]1cc(Br)cc(Br)c1`, for which the growth was 70.4%. Same read-out and setting: under `COc1ccc2c(c1)c(-c1nc(-c3c[nH]c4ncccc34)cs1)cn2CCCCN1CCCCC1` stands -62.9% (active). On the same count and under the same terms, in the case of `C=COC(=O)CCN1CC1` it was 107%; in that of `COC(=O)[C@@H](C)C[C@H](Cc1ccccc1)NC(=O)c1csc([C@@H](C[C@H](C(C)C)N(C)C(=O)[C@@H](NC(=O)[C@H]2CCCCN2C)C2CCCCC2)OC(C)=O)n1`, 2.88% (active).

Regarding `CCOC(=O)[C@@H](C)C[C@H](Cc1ccccc1)NC(=O)c1csc([C@@H](C[C@H](C(C)C)N(C)C(=O)CNC(=O)[C@H]2CCCCN2C)OC(C)=O)n1`, the growth was 12%. Same read-out and setting: under `CC1=C(CNO)C2=C(C)C3(CC3)[C@@](C)(O)C(=O)C2=C1` stands 70%. In the case of `C[C@]12CCc3sc(-c4ccccc4O)nc3C1=CC[C@@H]1[C@@H]2CC[C@]2(C)C(=O)CC[C@@H]12`, the growth was 107%. Still for that read-out and setting: in the case of `COC(=O)[C@@H](C)C[C@H](Cc1ccc2ccccc2c1)NC(=O)c1csc([C@@H](C[C@H](C(C)C)N(C)C(=O)[C@@H](NC(=O)[C@H]2CCCCN2C)C(C)C)OC(C)=O)n1` it was 36.2%; in that of `COc1cccc(/C=C/[N+](=O)[O-])c1`, 15.6%; in that of `CC[C@H](C)[C@H](NC(=O)c1cccn1C)C(=O)N(C)[C@H](C[C@@H](OC(C)=O)c1nc(C(=O)N[C@@H](Cc2ccccc2)C[C@H](C)C(=O)OC)cs1)C(C)C`, 10%. The same measure, in the same setting: under `[Cl][Hg][n]1c(-c2ccco2)nc2ccccc21` stands 97.8%; under `COc1ccc2c(c1)c(-c1nc(-c3cn(C)c4ncccc34)cs1)cn2CCCCN1CCCCC1`, -68.7% (active).
